We go through 40 compounds from PubChem BioAssay (NCI).

This is part of a sample that, as a whole, favours compounds with a hit. Of some 83,000 tested, about 20% had one in any assay.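 Activity criterion: percent growth below 10, measured after cells in 96-well plates were exposed to a single compound concentration for 48 hours.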 A number with no mark means an inactive call. The source made the active and inactive calls.

The experiment has as its system OVCAR-4 ovarian. Put plainly: NCI-60 one-dose screen, 48 h (100 = growth as untreated, 0 = no growth, -100 = all killed). The conditions noted are these: 10 µM unless noted. As for the experimental part: Growth inhibition of the OVCAR-4 human tumor cell line is measured as a screen for anti-cancer activity. Cells are grown in 96 well plates and exposed to the test compound for 48 hours. Compounds are tested at a single concentration, which is 10^-5 M for most compounds. The reported endpoint is percent growth (GI% or GIPRCNT), where numbers from 0 - 100% represent growth inhibition, and numbers from -100% - 0 represent cell death. For example, a value of 40 represents 60% growth inhibition. A value of 0 means no net growth occurred over the course of the experiment. A value of -40 indicates 40% of cells at the beginning of the experiment died by the end of the experiment. A value of -100 means all cells are dead at the end of the experiment.
NCI-60 Human Tumor Cell Lines Screen was performed using the standard one-dose NCI protocol, which is described in more detail at https://dtp.cancer.gov/discovery_development/nci-60/default.htm.
Compounds with GIPRCNT values below 10 were considered active. Activity score was based on GIPRCNT using the following formula: […]
Score is 0 for GIPRCNT values of 100 or above, 50 for GIPRCNT values of 0, and 100 for GIPRCNT values of -100.
For `C=C(C)C(=O)O[C@H]1C[C@@]2(C)OC(=CC2=O)[C@H](C)[C@H](O)[C@H]2OC(=O)C(=C)[C@@H]21`, the growth is 82.3%.
For `CC(C)(C)n1nnnc1C(Nc1nccs1)c1cc2cccc3ccc4cccc1c4c32` (stereo not given), the growth was 95.3%.
Regarding `CC1(C)CC[C@]2(C(=O)O)CC[C@]3(C)C(=CCC4[C@@]5(C)C[C@@H](O)[C@@H]6OC(c7ccccc7O)OC[C@@]6(C)C5CC[C@]43C)C2C1` (stereo not given in full), the growth was 63.6%.
The value for `CCCCCCNC(=O)Oc1ccc(/C(=C(\C)c2ccc(Cl)cc2)c2ccc(OCCN(C)C)cc2)cc1` was 74.5%; that for `O=C(Nc1ccc(-c2nc(-c3cccc(O)c3)c(-c3ccnc(Br)c3)[nH]2)cc1)c1ccccc1` was 35%; that for `CCOC(=O)c1nn(-c2ccc(C)cc2)c(=O)c2c(N)c(C#N)c(-c3ccc(OC)cc3)cc12` was 101%.
The value for `Cc1[nH]nc2ccc(-c3nc4cnc(N5CCN(C)CC5)cn4c3Nc3ccc(F)cc3Br)cc12` was 64.6%; that for `CC1COc2c(N3CCN(C)CC3)c(F)cc3c(=O)c(C(=O)N/N=C/c4cc[nH]c4)cn1c23` (stereo not given) was 44.6%.
The value for `O=C(NNc1nc2cc(F)ccc2n2cncc12)c1cnccn1` was 31.1%; that for `CC1OC(O[C@@H]2[C@H](O)C(CO)OC(O[C@H]3COC(O[C@H]4CC[C@]5(C)[C@H]6CC[C@]78OC[C@@]9(CC[C@](C)(C=O)C[C@H]97)C(=O)C[C@@]8(C)[C@]6(C)CC[C@H]5C4(C)C)[C@@H](O)[C@@H]3O)[C@H]2OC2OC[C@@H](O)[C@@H](O)[C@@H]2O)[C@@H](O)[C@@H](O)[C@H]1O` (stereo not given in full) was 91.6%.
As to `IP(CCCCCCCCCCSc1n(Cc2ccc3ccccc3c2)c(-c2ccccc2)c(-c2ccccc2)[n+]1Cc1ccc2ccccc2c1)(c1ccccc1)(c1ccccc1)c1ccccc1`, the growth is -68.6% (active).
Consider `COc1ccc(-c2no[n+]([O-])c2Nc2ccccc2Br)cc1`, for which the growth was 101%.
As for `c1ccc(-c2c(-c3ccccc3)[n+](Cc3ccc4ccccc4c3)c(-c3ccccc3)n2Cc2ccc3ccccc3c2)cc1`, the growth is -75% (active).
Turning to `CC1OC(O[C@@H]2C(O)C(CO)OC(O[C@H]3COC(O[C@H]4CC[C@]5(C)[C@H]6CC[C@]78OC[C@@]9(CC[C@](C)(C=O)C[C@H]97)[C@H](O)C[C@@]8(C)[C@]6(C)CC[C@H]5C4(C)C)[C@@H](OC4OC(CO)[C@@H](O)[C@@H](O)[C@@H]4O)[C@@H]3O)[C@H]2OC2OC[C@@H](O)[C@@H](O)[C@@H]2O)[C@@H](O)[C@@H](O)[C@H]1O` (stereo not given in full), the growth was -50.9% (active).
For `NC(=O)c1c(NC(=O)c2cccc(C(F)(F)F)c2F)sc2c1CCC(=O)C2`, the growth is 6.91% (active).
In the case of `COc1ccc(/C=N/Nc2nc(Nc3ccccc3)nc(Nc3ccc(S(N)(=O)=O)cc3)n2)cc1`, the growth was 66.2%.
With `O=C1Nc2ccc(Br)cc2/C1=N\c1nnc(-c2ccc(Cl)cc2)o1`, the growth was 86.4%.
In the case of `C/C(=C(/c1ccc(O)cc1)c1ccc(OCCN2CCCC2)cc1)c1ccc(Cl)cc1`, the growth was 65.4%.
Regarding `C=C(C)C(=O)O[C@H]1C[C@@]2(C)OC(=CC2=O)/C(CO)=C\[C@H]2OC(=O)C(=C)[C@H]12`, the growth was 17.4%.
`Cc1ccc(-c2cc3nc(C(Cl)Cl)nc(-c4ccccc4)n3n2)cc1`: the growth was 103%.
As to `Cn1cc(-c2nn3c(=O)cc(-c4ccccc4)nc3s2)c2cc(F)ccc21`, the growth is 47.5%.
For the compound `CCOC(=O)c1c(NCC(=O)Nc2ccc(Br)cc2)sc2c1CCCC2`, the growth was 35.5%.
As to `O=C(Nc1cccc(Cl)c1)Nc1nc2ccc(-c3cccc4ccccc34)cc2s1`, the growth is 20.4%.
For `O=C(CSc1ccc(-c2nc3ccccc3[nH]2)cn1)N1CCN(c2ccccc2F)CC1`, the growth was 24.2%.
As for `O=[N+]([O-])c1ccc(-c2nnc(SCc3ccc(O)c4ncccc34)n2-c2ccccc2)cc1`, the growth is 50.6%.
For the compound `O=C(NCCCNc1cc(-c2cn(-c3ccccc3)nc2-c2cccc(O)c2)ccn1)Nc1cccc(C(F)(F)F)c1`, the growth is 38.9%.
The value for `CC(=O)c1ccc(NC(=O)COc2ccc(C3SCC(=O)N3c3ccc(Br)cc3)cc2)cc1` (stereo not given) was 103%; that for `Cc1cn(-c2cc(NC(=O)c3cncc(C#Cc4cnc5ccc(O[C@@H]6CCOC6)nn45)c3)cc(C(F)(F)F)c2)cn1` was -33.1% (active); that for `COCCC[C@H]1O[C@@](O)([C@H](C)[C@@H]2CC(OC)C(O)/C=C(C)/C=C(C)/C=C(\C)C(OC3O[C@@H](C)[C@H](O)C(O)[C@@H]3O)C(C)/C=C(C)/C=C(OC)/C=C(\C)C(=O)O2)C(OC)C(O)[C@]1(C)O[C@H]1C[C@@H](O)[C@H](O[C@H]2C[C@](C)(O)[C@H](O)C(C)O2)C(C)O1` (stereo not given in full) was 19.7%.
`CC1=CC(=O)CC(C)(C)[C@@]1(O)/C=C/C(C)=C\C(=O)O`: the growth was -15.9% (active).
The value for `Clc1ccc(-c2csc(N/N=C/c3nc4ccccc4n3C3CC3)n2)cc1` was 101%; that for `COc1ccc(CCN2C(=O)/C(=C/c3nc(CO)cs3)SC2=S)cc1` was 91.8%.
Consider `CCOC(=O)c1c(NC(=O)c2ccc(C(C)(C)C)cc2)sc2cc(OCCN3CCCCC3)ccc12`, for which the growth was 102%.
The value for `CCN1CCN(Cc2ccc(C(=O)Nc3nc4ccc(Oc5ccnc(C(=O)NC)c5)cc4s3)cc2C(F)(F)F)CC1` was 61%; that for `C=CCn1c(SCC(=O)Nc2cccc(C(=O)/C=C/c3ccc(C)cc3)c2)nc2ccccc2c1=O` was 84.9%; that for `COC(=O)[C@@]1(C)CC[C@]2(C)CC[C@]3(C)C(=CC(=O)[C@@H]4[C@@]5(C)Cc6c(n(CC#CCN7CCN(C)CC7)c7ccccc67)C(C)(C)[C@@H]5CC[C@]43C)[C@@H]2C1` was 89.7%.
For `COc1ccc(/C(C)=C(\c2ccc(Cl)cc2)c2ccc(OCCN)cc2)cc1`, the growth is 90.3%.
In the case of `C=C(C)[C@@H]1CC[C@]2(COS(C)(=O)=O)CC[C@]3(C)[C@H](CC[C@@H]4[C@@]5(C)CCCNC(C)(C)[C@@H]5CC[C@]43C)[C@@H]12`, the growth is 95.8%.
Consider `Cc1cccc(NC(c2cc3cccc4ccc5cccc2c5c43)c2nnnn2C(C)(C)C)c1C` (stereo not given), for which the growth was 85.2%.
Regarding `Cc1ccc(/C=C/CC(=O)Nc2ccc(C(=O)Nc3ccc(F)cc3N)nc2)cn1`, the growth was 43.9%.
